{"source": "paper PMC7862700", "about": "“An all-to-all approach to the identification of sequence-specific readers for epigenetic DNA modifications on cytosine”", "test_in_all_cases": "DAPPL (digital affinity profiling via proximity ligation, sequencing); 10 mM Tris-HCl pH 7.5, 50 mM NaCl, 1 mM DTT, 4% glycerol, room temperature, 30 min; GST-TFs on glutathione beads, 16-mer random dsDNA library, 0.1% formaldehyde crosslink after washing; high values mean tight binding", "conditions_in_all_cases": "protein: recombinant; tags: N-terminal GST; dsDNA, one strand shown", "key": {"FLI1": {"biological_target": "T1, FLI1 (Homo sapiens, UniProt Q01543 1-452)", "T1 sequence": "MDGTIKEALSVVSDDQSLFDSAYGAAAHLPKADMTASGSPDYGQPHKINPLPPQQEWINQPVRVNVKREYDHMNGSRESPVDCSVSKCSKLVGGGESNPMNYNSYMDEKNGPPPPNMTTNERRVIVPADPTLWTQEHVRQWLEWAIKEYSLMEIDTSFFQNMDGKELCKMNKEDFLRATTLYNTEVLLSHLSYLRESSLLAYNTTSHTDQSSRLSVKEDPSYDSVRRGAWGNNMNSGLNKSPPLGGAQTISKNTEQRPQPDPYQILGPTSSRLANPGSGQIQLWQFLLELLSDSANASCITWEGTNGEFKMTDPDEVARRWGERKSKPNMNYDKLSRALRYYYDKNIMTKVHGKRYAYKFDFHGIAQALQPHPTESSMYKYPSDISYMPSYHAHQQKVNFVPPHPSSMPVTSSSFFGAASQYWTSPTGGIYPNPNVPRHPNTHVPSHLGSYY", "how_it_was_run": "(§1)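 Binding signal is defined as a hexamer's read frequency for one factor over its frequency for the tag-only sample. To obtain reads, GST-fused human transcription factors were expressed in yeast, captured on glutathione beads, barcoded with DNA and pooled with that sample. Pools met 200 nmole of a 16-mer random double-stranded DNA library in Tris/NaCl/DTT/glycerol buffer for 30 min at room temperature before washing, 0.1% formaldehyde crosslinking, proximity ligation (BsaI/T4 ligase, 1 h, 37 °C), PCR and Illumina NextSeq500 sequencing.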"}, "ELK1": {"biological_target": "T2, ELK1 (Homo sapiens, UniProt P19419 1-428)", "T2 sequence": "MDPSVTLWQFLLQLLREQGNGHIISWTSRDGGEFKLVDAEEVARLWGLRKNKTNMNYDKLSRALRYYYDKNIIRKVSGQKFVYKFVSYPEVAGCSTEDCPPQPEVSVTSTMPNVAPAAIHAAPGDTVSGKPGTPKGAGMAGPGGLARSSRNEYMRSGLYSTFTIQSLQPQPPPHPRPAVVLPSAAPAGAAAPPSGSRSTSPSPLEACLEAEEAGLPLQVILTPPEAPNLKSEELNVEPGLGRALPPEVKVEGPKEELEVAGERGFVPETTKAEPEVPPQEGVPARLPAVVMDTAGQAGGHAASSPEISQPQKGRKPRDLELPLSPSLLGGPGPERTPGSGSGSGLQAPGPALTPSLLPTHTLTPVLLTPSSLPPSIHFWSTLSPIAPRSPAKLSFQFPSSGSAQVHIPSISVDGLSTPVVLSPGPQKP", "how_it_was_run": "as §1"}, "ELF1": {"biological_target": "ELF1 (Homo sapiens, UniProt P32519 1-619)", "sequence (P32519 whole entry)": "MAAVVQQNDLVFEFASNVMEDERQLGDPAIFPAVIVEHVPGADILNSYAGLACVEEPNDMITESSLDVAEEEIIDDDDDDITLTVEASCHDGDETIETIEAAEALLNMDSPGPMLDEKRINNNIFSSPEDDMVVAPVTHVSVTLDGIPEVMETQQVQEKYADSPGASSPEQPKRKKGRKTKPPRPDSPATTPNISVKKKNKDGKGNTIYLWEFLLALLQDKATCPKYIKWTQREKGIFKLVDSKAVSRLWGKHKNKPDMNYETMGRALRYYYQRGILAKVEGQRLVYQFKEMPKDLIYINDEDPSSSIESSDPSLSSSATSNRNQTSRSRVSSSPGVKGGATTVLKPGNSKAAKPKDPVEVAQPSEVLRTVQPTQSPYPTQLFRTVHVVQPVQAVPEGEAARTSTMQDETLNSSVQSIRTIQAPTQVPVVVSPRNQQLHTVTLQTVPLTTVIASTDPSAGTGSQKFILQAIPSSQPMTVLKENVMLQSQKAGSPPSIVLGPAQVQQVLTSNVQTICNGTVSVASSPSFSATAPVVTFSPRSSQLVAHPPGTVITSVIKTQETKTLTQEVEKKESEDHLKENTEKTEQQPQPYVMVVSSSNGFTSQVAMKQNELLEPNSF", "how_it_was_run": "as §1"}, "SPIB": {"biological_target": "SPIB (Homo sapiens, UniProt Q01892 1-262)", "sequence (Q01892 whole entry)": "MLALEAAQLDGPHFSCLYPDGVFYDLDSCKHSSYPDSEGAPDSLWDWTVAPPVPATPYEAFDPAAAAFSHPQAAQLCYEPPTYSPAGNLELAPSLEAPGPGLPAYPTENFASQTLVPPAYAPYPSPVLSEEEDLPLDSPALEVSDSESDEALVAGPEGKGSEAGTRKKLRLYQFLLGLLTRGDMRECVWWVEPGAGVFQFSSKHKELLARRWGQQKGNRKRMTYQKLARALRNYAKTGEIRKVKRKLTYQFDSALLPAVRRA", "how_it_was_run": "as §1"}, "ETV5": {"biological_target": "ETV5 (Homo sapiens, UniProt P41161 1-510)", "sequence (P41161 whole entry)": "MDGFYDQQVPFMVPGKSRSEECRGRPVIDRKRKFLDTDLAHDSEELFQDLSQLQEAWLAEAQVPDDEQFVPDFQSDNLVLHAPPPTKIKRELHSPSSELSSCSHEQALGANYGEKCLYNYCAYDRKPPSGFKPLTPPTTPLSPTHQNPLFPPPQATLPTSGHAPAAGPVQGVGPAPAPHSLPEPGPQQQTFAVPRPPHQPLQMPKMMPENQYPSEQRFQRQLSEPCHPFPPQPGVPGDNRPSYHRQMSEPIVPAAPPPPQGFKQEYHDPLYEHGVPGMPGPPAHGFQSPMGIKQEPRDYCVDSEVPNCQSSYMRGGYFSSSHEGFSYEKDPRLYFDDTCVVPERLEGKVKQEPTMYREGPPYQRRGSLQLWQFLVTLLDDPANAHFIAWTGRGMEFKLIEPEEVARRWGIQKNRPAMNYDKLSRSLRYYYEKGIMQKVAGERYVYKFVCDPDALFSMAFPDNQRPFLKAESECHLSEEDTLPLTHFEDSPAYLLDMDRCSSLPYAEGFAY", "how_it_was_run": "as §1"}, "SPIC": {"biological_target": "T3, SPIC (Homo sapiens, UniProt Q8N5J4 1-248)", "T3 sequence": "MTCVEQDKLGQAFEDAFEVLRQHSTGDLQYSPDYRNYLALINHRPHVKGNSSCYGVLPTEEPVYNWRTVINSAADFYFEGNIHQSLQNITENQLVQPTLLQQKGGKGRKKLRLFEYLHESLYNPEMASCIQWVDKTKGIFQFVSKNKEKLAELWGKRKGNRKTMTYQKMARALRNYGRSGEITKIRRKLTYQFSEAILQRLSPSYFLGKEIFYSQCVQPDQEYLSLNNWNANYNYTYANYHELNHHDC", "how_it_was_run": "as §1"}, "SPDEF": {"biological_target": "T4, SPDEF (Homo sapiens, UniProt O95238 1-335)", "T4 sequence": "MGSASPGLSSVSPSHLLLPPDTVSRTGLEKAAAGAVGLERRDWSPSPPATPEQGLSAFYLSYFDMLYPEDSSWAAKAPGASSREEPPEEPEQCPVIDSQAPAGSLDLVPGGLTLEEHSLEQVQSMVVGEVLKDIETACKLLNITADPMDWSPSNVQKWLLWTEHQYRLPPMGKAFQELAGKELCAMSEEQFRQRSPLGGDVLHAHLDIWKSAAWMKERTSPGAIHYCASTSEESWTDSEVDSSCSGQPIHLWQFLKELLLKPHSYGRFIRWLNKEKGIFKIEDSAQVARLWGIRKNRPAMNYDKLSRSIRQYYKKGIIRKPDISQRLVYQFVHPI", "how_it_was_run": "as §1"}, "ETV3": {"biological_target": "T5, ETV3 (Homo sapiens, UniProt P41162-2 1-143)", "T5 sequence": "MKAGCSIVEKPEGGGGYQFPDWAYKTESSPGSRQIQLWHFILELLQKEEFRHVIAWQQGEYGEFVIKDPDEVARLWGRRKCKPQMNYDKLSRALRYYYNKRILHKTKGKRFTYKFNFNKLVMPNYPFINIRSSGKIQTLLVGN", "how_it_was_run": "as §1"}}, "data": [{"sequence": "GGTATG", "values": [{"measurement": "binding signal", "setting": "FLI1", "result": "1.01 fold enrichment (6-mer frequency, TF over GST control)"}, {"measurement": "binding signal", "setting": "ELK1", "result": "1.03 fold enrichment (6-mer frequency, TF over GST control)"}, {"measurement": "binding signal", "setting": "ELF1", "result": "1.01 fold enrichment (6-mer frequency, TF over GST control)"}, {"measurement": "binding signal", "setting": "SPIB", "result": "1.02 fold enrichment (6-mer frequency, TF over GST control)"}, {"measurement": "binding signal", "setting": "ETV5", "result": "1.01 fold enrichment (6-mer frequency, TF over GST control)"}, {"measurement": "binding signal", "setting": "SPIC", "result": "1.22 fold enrichment (6-mer frequency, TF over GST control)"}, {"measurement": "binding signal", "setting": "SPDEF", "result": "1.02 fold enrichment (6-mer frequency, TF over GST control)"}, {"measurement": "binding signal", "setting": "ETV3", "result": "1.02 fold enrichment (6-mer frequency, TF over GST control)"}]}]}
